Measured values reported in PubChem BioAssay (NCATS).
Records with an inconclusive call do not appear. A call without a number means that no potency is given here. Calls of active or inactive are those of the source. Calls come from the whole dose curve; as a rule, active = well fitted curve in the direction sought with a large enough effect; inconclusive = small, poorly fitted or top-dose-only effect, or another doubt; inactive = no such curve, though single readings can be large; an effect the other way counts as inactive or inconclusive.

Key:
[1] = target: Aldehyde dehydrogenase, mitochondrial (Homo sapiens) (UniProt P05091); experiment: qHTS for Inhibitors of the Aldehyde Dehydrogenase Family (ALDH2) Primary screen (AID 2061308); note: nearly all actives have a fitted effect of over 55% in size
[2] = target: Retinaldehyde dehydrogenase 3 (Homo sapiens) (UniProt P47895); experiment: qHTS for Inhibitors of the Aldehyde Dehydrogenase Family (ALDH1A3) Primary screen (AID 2061315)

Structure (SMILES) | Potency [1] | Potency [2]
COc1ccc(NS(=O)(=O)c2ccc3c(c2)CCC(=O)N3)cc1 | inactive | inactive
COc1ccccc1NC(=O)C(OC(=O)CNC(=O)c1ccccc1)c1ccccc1 (configuration not stated) | inactive | inactive
COc1cccc(NC(=S)N2CCN(c3ccccc3C(F)(F)F)CC2)n1 | inactive | inactive
NC(=O)C1CCN(c2ncc(Br)cn2)CC1 | inactive | inactive
c1csc(CNc2ncnc3ccc(-c4ccc5c(c4)OCO5)cc23)n1 | inactive | inactive
Cc1cc2c(s1)c1cnn(Cc3ccc(-c4ccccc4)cc3)c(=O)c1n2C | inactive | inactive
COc1cccc(-c2nnc3n2N=C(c2ccccc2OC)CS3)c1 | inactive | inactive
N#Cc1c(Cl)cccc1Oc1ccc([S+](=O)([O-])N2CCN([S+](=O)([O-])c3c(F)cccc3F)CC2)cc1 | inactive | inactive
O=S(=O)(Nc1cccc2cccnc12)c1ccc(Br)s1 | inactive | inactive
O=C(Nc1ccc(-c2ccncc2)nc1)c1cccs1 | inactive | inactive
Cc1ccc(OCCn2c(CCN(C)C(=O)C3CCCCC3)nc3ccccc32)cc1 | inactive | inactive
CN(Cc1ccco1)c1ncnc2ccc(-c3ccc4c(c3)OCCO4)cc12 | inactive | inactive
N#Cc1cnc(N[S+](=O)([O-])c2ccc(Nc3nc(-c4ccccc4)cs3)cc2)s1 | inactive | inactive
CC1=C(C(=O)Nc2nnc(-c3ccccc3)s2)C(c2nn(C)cc2Cl)N=C(Nc2nc3ccccc3o2)N1 (configuration not stated) | inactive | inactive
COc1ccc(C(=O)Nc2nnc(-c3ccco3)o2)cc1OC | inactive | inactive
CC(=O)Nc1ccc(Cl)cc1C(=O)c1ccc[nH]1 | inactive | inactive

Structure (SMILES) | Potency [1] | Potency [2]
Cc1cc(C)nc(NC(=S)N2CCN(c3ccc4ccccc4n3)CC2)c1 | inactive | inactive
NC(=O)C1CCN(c2nc(-c3cccnc3)cs2)CC1 | inactive | inactive
CC(=O)c1ccc(C(=O)Nc2nnc(-c3ccco3)o2)cc1 | inactive | inactive
CCC(CC)C(=O)OC12C(OC(=O)C(C)C)C(C)C3(O)C(C=C(CO)CC4(O)C(=O)C(C)=CC43)C1C2(C)C (configuration not stated) | inactive | inactive
Cc1cc(/C=C2/C(=O)Nc3ccccc32)cc(C)c1O | inactive | inactive
Cc1ccc(S(=O)(=O)Nc2ccc(C(=O)Nc3nc(-c4ccccc4)cs3)c(Cl)c2)cc1 | inactive | inactive
Cc1ccc(S(=O)(=O)Nc2ccccc2C(=O)Nc2ccc(-c3ccccc3)cn2)cc1 | inactive | inactive
O=S(=O)(c1ccc2c(c1)OCCO2)N1CCN(S(=O)(=O)c2cc(F)c(F)cc2F)CC1 | inactive | inactive
N#Cc1ccc(NS(=O)(=O)c2ccc(NC(=O)Cc3ccc(F)c(Cl)c3)cc2)cc1 | inactive | inactive
COc1ccc(-c2ccc(NC(=O)c3cccs3)cn2)cc1 | inactive | inactive
O=S(=O)(c1ccc2c(c1)OCCO2)N1CCN(S(=O)(=O)c2c(F)cccc2F)CC1 | inactive | inactive
NC(=O)c1ccc(Cc2c(-c3cccc(-c4ccccc4)c3)[nH]n(-c3nc(C(=O)O)cs3)c2=O)cc1 | inactive | inactive
NC(=O)c1c(NC(=O)c2ccncn2)sc2c1CCCC2 | inactive | inactive
Cc1ccc(NC(=O)CN2C(=O)N/C(=C\c3cccn3-c3cccc(-c4nn[nH]n4)c3)C2=O)cc1 | inactive | inactive
S=C(NCCCNc1ccc(Br)cn1)NCCCc1cnc[nH]1 | inactive | inactive
